From PubChem
This is one part of a sample in which hits are shown more often than they occur.
AmpC no deterg – blocks E. coli AmpC beta-lactamase in detergent-free assay. P00811. AmpC nitrocefin hydrolysis, absorbance 480 nm, 0.0001% Triton. Potency, µM (top dose mostly 57.1 µM), usual class: inhibitors. 330,000 tested, 0.52% active; also: nearly all actives have a fitted effect of over 20% in size
Target sequence (P00811 whole entry, looked up): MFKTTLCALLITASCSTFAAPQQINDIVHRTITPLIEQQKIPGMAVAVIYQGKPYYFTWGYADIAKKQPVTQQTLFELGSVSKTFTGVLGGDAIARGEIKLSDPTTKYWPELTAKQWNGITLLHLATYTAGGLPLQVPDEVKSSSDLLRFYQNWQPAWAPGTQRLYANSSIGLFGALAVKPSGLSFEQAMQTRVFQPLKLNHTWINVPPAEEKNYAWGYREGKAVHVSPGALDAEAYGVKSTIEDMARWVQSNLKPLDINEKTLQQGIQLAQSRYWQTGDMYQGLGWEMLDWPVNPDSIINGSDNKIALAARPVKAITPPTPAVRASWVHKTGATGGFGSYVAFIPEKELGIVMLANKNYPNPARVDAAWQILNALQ
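AmpC (5.3 nM in the dispensed reagent) in 20 mM phosphate pH 7.0 with 0.01% (detergent screen) or 0.0001% Triton X-100 was preincubated with compounds for 15 min at room temperature. Nitrocefin was then added from an 800 uM solution, and hydrolysis was followed at 480 nm.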
AmpC detergent – AmpC beta-lactamase inhibition with detergent present. P00811. AmpC hydrolysis of nitrocefin, absorbance 480 nm, 0.01% Triton. Potency, µM (titrated, usually from 114 µM), usual class: inhibitors. 370,000 tested, 0.041% active; also: nearly all actives have a fitted effect of over 25% in size
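AmpC (5.3 nM in the dispensed reagent) in 20 mM phosphate pH 7.0 with 0.01% (detergent screen) or 0.0001% Triton X-100 was preincubated with compounds for 15 min at room temperature. Nitrocefin was then added from an 800 uM solution, and hydrolysis was followed at 480 nm.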
CHX counter – counter-screen hit for Shiga toxin inhibitors, cycloheximide. cell reporter, cycloheximide protein synthesis inhibition counterscreen. max response, %. 300,000 tested, 12% active; in the data active = max response mostly above about 13%, no sharp cut-off; inactive = mostly below about 14%; also: read at 38.3 µM for the half of the compounds with a filed dose
NS1 inh – blocks influenza NS1 protein function; Potency, µM (top dose mostly 46.1 µM); 270,000 tested, 0.4% active; calls by dose curve; also: actives are rising curves; nearly all actives have a fitted effect of over 50% in size
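A cell-based growth assay was used: compounds that relieve NS1-induced slow growth of budding yeast raise OD600. Assay medium was yeast nitrogen base with ammonium sulphate and -URA supplement, pH 6.0, with 2% galactose.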
Shiga inhibitor – inhibitors of Shiga toxin in Vero cells. Vero cells, Shiga toxin protein synthesis inhibition reporter. inhibition, % at 38.7 µM. 290,000 tested, 9.2% active; in the data active = inhibition mostly above about 28%, no sharp cut-off; inactive = mostly below about 43%
Each line names hits and unclear results; the compound was inactive in the other large screens. Unless noted, calls follow the shape of the dose curve; as a rule, active = well fitted curve in the direction sought with a large enough effect; inconclusive = small, poorly fitted or top-dose-only effect, or another doubt; inactive = no such curve, though single readings can be large; an effect the other way counts as inactive or inconclusive.

Cc1ccc(NC(=O)COc2ccccc2C(N)=O)cc1S(=O)(=O)N1CCCCCC1	none (no result: CHX counter, NS1 inh, Shiga inhibitor)
O=C(c1cc(=O)c2ccccc2o1)N(Cc1ccccc1)C1CCS(=O)(=O)C1 (stereo unspecified)	none
CC1(c2ccncc2)Nc2ccccc2-c2nc3ccccc3n21 (stereo unspecified)	CHX counter 16
O=C(CNC(=O)c1ccncc1)N/N=C/c1ccccc1[N+](=O)[O-]	CHX counter 23, Shiga inhibitor 58 (no result: NS1 inh)
COc1cc2[nH]c3c(=O)n4c(nc3c2cc1OC)SCCC4	CHX counter 24.8, Shiga inhibitor 30.8 (no result: NS1 inh)
Cc1cccc(-n2ncc3c(NCc4ccccn4)ncnc32)c1	CHX counter 29, Shiga inhibitor 70
CS(=O)(=O)NN1C(=O)c2ccccc2NC12CCCC2	none
O=C(O)CN1CCCCCC1=O	none
O=C(NC1CCCCCC1)C(=S)NCCc1ccccc1	none
Cc1ccc(NC(=O)c2cncc(Br)c2)nc1	AmpC detergent inconclusive, CHX counter 28, Shiga inhibitor 79
Cc1coc2c1C(=O)C(=O)c1c-2ccc2c(C)cccc12	CHX counter 18.1, Shiga inhibitor 35.4
CCSc1nnc2c(n1)OC(c1ccc(OC)c(OC)c1)N(C(C)=O)c1ccccc1-2 (stereo unspecified)	none (no result: AmpC no deterg, CHX counter, NS1 inh, Shiga inhibitor)
COC(=O)COc1ccc(S(=O)(=O)N2CCc3ccccc3C2)cc1C	none
COc1ccc(NC(=O)CCCn2c(=O)c3sccc3n(Cc3ccccc3)c2=O)cc1	CHX counter 26, NS1 inh inconclusive
CSc1ccc(/C=C(/NC(=O)c2ccco2)C(=O)N2CCCCC2)cc1	none
N/C(=N\OC(=O)c1ccccc1Cl)c1ccc(Cl)cc1	AmpC detergent inconclusive, CHX counter 49, Shiga inhibitor 63
Cc1c(/C=N/O)sc2ccccc12	none
CC(C)COc1ccc(C(=O)Nc2cc3nn(-c4ccccc4)nc3cc2Cl)cc1	none (no result: AmpC no deterg, CHX counter, NS1 inh, Shiga inhibitor)
COc1ccc(-c2ccc(CCC(=O)O)n2C(C)C)cc1	AmpC detergent inconclusive
NC(=O)C1CCCN(C(=O)c2cccc(NC(=O)c3cccs3)c2)C1 (stereo unspecified)	none (no result: CHX counter, NS1 inh, Shiga inhibitor)
Cc1ccc(C(=O)NC(C)C2CC3CCC2C3)c(C)c1 (stereo unspecified)	AmpC detergent inconclusive, Shiga inhibitor 90.0
CC(=O)c1ccc(-n2c(C)ccc2-c2ccccc2)cc1	AmpC detergent inconclusive, CHX counter 28.9
c1ccc(-n2ncc3c(NCc4ccccn4)ncnc32)cc1	CHX counter 30, Shiga inhibitor 74
Cc1ccc2oc(C(=O)N(C)CCC(O)c3ccccc3)c(C)c2c1 (stereo unspecified)	AmpC detergent inconclusive, Shiga inhibitor 22
Cc1ccc(OCC(=O)NCc2n[nH]c(=O)c3ccccc23)cc1	none (no result: CHX counter, NS1 inh, Shiga inhibitor)
O=C(CSc1nc2sc3c(c2c(=O)n1Cc1ccco1)CCC3)N1CCc2ccccc21	none (no result: AmpC no deterg, AmpC detergent, CHX counter, Shiga inhibitor)
CCOC(=O)c1cc(-c2ccc(OC)cc2)nn1-c1ccccc1C(=O)O	none
Cc1cc(C(=O)NCCC2=CCCCC2)c(C)o1	AmpC detergent inconclusive, CHX counter 39, Shiga inhibitor 117
COc1ccc(OC)c(C(C[N+](=O)[O-])c2c(C)cc3ccccn23)c1 (stereo unspecified)	none
Oc1ccccc1-c1nnc(COc2ccc(Cl)cc2Cl)o1	CHX counter 45, Shiga inhibitor 74
Cc1cccc(CNC(=O)c2ccc3nc(Cc4ccccc4)oc3c2)c1	none (no result: AmpC no deterg, CHX counter, NS1 inh, Shiga inhibitor)
COc1ccc(Cl)cc1N(C)C(=O)Cn1cnc2sc(C)c(S(=O)(=O)N3CCN(c4ncccn4)CC3)c2c1=O	none (no result: AmpC no deterg, CHX counter, NS1 inh, Shiga inhibitor)
O=C(N/N=C/c1ccccn1)c1cccc([N+](=O)[O-])c1	CHX counter 8.8, Shiga inhibitor 54.9
O=C1NN(C(=O)Nc2ccc(Br)cc2)C(c2ccccc2)C1c1ccccc1 (stereo unspecified)	Shiga inhibitor 53.8 (no result: AmpC no deterg, AmpC detergent, NS1 inh)
Brc1ccccc1-c1nnc(CSc2nnnn2-c2ccccc2)o1	AmpC detergent inconclusive, CHX counter 28.8, Shiga inhibitor 53.8
CCOCCCNC(=O)CN1C(=O)/C(=C/c2ccccc2C)Sc2ccccc21	none (no result: NS1 inh)
CCC(=O)N1CCc2cc(CNS(=O)(=O)c3cc(OC)ccc3OC)ccc21	none (no result: AmpC no deterg, NS1 inh)
COc1ccc(C2(CNC(=O)c3ccc(C)cc3)CCOCC2)cc1	none
CCCC(=O)c1ccc(-c2ccccc2)cc1	CHX counter 28, Shiga inhibitor 84
COc1ccc(-c2nnc(SCc3nnc(-c4ccc(Cl)cc4)o3)n2-c2ccccc2)cc1	CHX counter 24.1 (no result: AmpC no deterg)
CCOc1ccc(-c2nnc(-c3ccncc3)o2)cc1	CHX counter 49.7
CCOc1ccc(C=NNc2ccc(S(=O)(=O)Nc3ccccc3C(=O)O)cc2[N+](=O)[O-])cc1OC	none (no result: AmpC detergent, CHX counter, NS1 inh, Shiga inhibitor)
COc1ccc(C(C#N)N2N=C(C)CC2c2ccccc2)cc1OC (stereo unspecified)	AmpC detergent inconclusive
CC1CCCCN1C(=O)CSc1nnc(-c2cccs2)o1 (stereo unspecified)	CHX counter 48.4, Shiga inhibitor 67.1
O=C(c1ccc2c(=O)n(Cc3ccc(Cl)cc3)c(=S)[nH]c2c1)N1CCCC1	none
CC[C@H](C)[C@H](NC(=O)[C@H](CC(C)C)NC(=O)[C@@H](N)CO)C(=O)NCC(=O)N[C@@H](CCCN=C(N)N)C(=O)N[C@@H](CC(C)C)C(=O)O	none (no result: AmpC no deterg, AmpC detergent, NS1 inh)
COc1ccc(CCNC(=O)c2cnc3sc(N4CCOCC4)nn3c2=O)cc1OC	none (no result: AmpC no deterg, CHX counter, NS1 inh, Shiga inhibitor)
O=C(Nc1ccc(Cl)cc1)C1C2CCC3C(CCC21)C3(Cl)Cl (stereo unspecified)	none
COc1ccccc1-c1nnc(SCC(=O)N2CCCCC2)o1	CHX counter 23
Cc1ccc(C(=O)Nc2nc(=O)n(C)s2)cc1	CHX counter 36, Shiga inhibitor 73
COc1ccc(C(c2nnnn2C2CCCCC2)N2CCN(c3ccc(OC)cc3)CC2)cc1 (stereo unspecified)	none
NS(=O)(=O)c1ccc(NS(=O)(=O)c2ccc(NC(=S)Nc3ccccc3)cc2)cc1	AmpC detergent inconclusive
CCOC(=O)/C(C#N)=C1\SS/C(=C(/C#N)C(=O)OCC)S1	CHX counter 35, Shiga inhibitor 50
Cc1cc(NC(=O)CCC2CCCC2)no1	AmpC detergent inconclusive, CHX counter 28
CCN(CC)S(=O)(=O)c1cc(C(=O)OCC(=O)Nc2ccc(-c3nc4ccc(C)cc4s3)cc2)ccc1F	AmpC no deterg inconclusive, CHX counter 63, Shiga inhibitor 92
CCN(CC)c1ccc(NC(=O)c2ccccc2)cc1S(=O)(=O)Nc1ccccc1OC	none
O=C(CCc1ccccc1)c1nnc(-c2ccccc2)o1	CHX counter 30
